D1 antag: human D1 dopamine receptor antagonism; P21728; activity change, negative = inhibition, % at 10 µM; HEK293 TREx D1 cells, calcium flux, dopamine EC80; hits give low values; 3.2% of 360,000 active; in the data active = activity change below about -30%; note: % is set by controls: 0 for no effect and ±100 for the full control effect
Target sequence (P21728 whole entry, looked up): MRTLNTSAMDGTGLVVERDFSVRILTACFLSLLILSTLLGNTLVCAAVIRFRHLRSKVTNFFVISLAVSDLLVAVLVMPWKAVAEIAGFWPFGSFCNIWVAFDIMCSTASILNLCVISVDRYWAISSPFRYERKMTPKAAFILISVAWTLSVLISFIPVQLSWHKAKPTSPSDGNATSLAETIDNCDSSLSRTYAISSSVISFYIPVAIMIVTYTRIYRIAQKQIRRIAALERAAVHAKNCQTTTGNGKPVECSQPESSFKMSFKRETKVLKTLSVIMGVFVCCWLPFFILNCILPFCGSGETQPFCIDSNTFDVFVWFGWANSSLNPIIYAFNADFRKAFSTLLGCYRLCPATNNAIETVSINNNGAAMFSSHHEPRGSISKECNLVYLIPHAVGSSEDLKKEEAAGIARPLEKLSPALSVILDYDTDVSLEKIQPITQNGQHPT
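Tetracycline-induced HEK293 Trex D1 cells, force-coupled to calcium, dye-loaded; compounds added and read 180 s, then EC80 dopamine added and calcium flux tracked kinetically another 180 s.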
TRHR PAM: allosteric enhancers of human TRH receptor. P34981. TRHR cells, fluo-8 calcium fluorescence, EC20 TRH enhancement. enhancement, % at 2 µM. 0.66% of 360,000 active; in the data active = enhancement above about 30%; note: 0% is about no effect
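Enhancer read-out: after compound pinning and an initial kinetic agonist-mode read, an EC20 of TRH (10 nM final) was injected and fluo-8 calcium signal (Ex 480/Em 530) followed at 1 s/cycle for 100 cycles in TRHR-expressing cells.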
D1 agonist: agonists of human D1 dopamine receptor; P21728; HEK293 T-REx D1 cells, calcium flux, agonist mode; activation, % at 2 µM; 1% of 360,000 active; AID 504660; note: 0% is about no effect
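Inducible HEK293 T-REx D1 cells, force-coupled to calcium signalling, were plated at 4000 cells/well with tetracycline and held overnight at 30 C. After no-wash calcium dye loading, compound-evoked calcium rise over 180 s flagged agonists.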
TRHR agonist: activates the human TRH receptor; P34981; activation, % at 2 µM; AID 493084; TRHR cells, calcium flux fluo-8, FDSS agonist mode; 0.18% of 360,000 active; note: 0% is about no effect
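TRHR-expressing cells loaded with fluo-8 calcium dye; 23 nL library compound pin-transferred, kinetic FDSS fluorescence (Ex 480/Em 530) recorded about 180 s for agonist-induced calcium release, before a 10 nM TRH EC20 addition for potentiator mode.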
D1 PAM: human D1 dopamine receptor positive modulation. potentiation, % at 10 µM. 0.036% of 360,000 active. HEK293 TREx D1 cells, calcium flux, dopamine EC20 potentiation. AID 504651. P21728; in the data active = potentiation above about 30%; note: 0% is about no effect
* marks the source's active call; other numbers are inactive results. In the library only some 4.6% were active in any assay of this set; here they are far more common. Cut-off read from the data, not from the text of the source, unless noted: active = activation above about 30%; inactive = the rest.

Cc1ccc(N(CCC#N)C(=O)COC(=O)c2ccccc2SCC(=O)N2CCCC2)cc1 was read as D1 antag 30, TRHR PAM 22, D1 agonist 0, TRHR agonist -1 and D1 PAM 0.
Screening N=C1/C(=C/c2coc3ccccc3c2=O)C(=O)N=C2SC(c3ccco3)=NN12 returned D1 antag 6, TRHR PAM -2, D1 agonist 16, TRHR agonist 6 and D1 PAM 9.
CCOc1ccc(C(=O)NCCc2sc(-c3ccc(OC)c(OC)c3)nc2C)cc1 was read as D1 antag -6, TRHR PAM -2, D1 agonist 1, TRHR agonist -1 and D1 PAM -4.
`COc1ccc(-n2nc(C(=O)N3CCN(c4cccc(C)c4)C(C)C3)c3c4ccccc4n(C)c3c2=O)cc1Cl` (stereo not drawn) gave D1 antag -9, TRHR PAM -4, D1 agonist 1, TRHR agonist 2 and D1 PAM 4.
CC(=O)c1c(C)[nH]c(C(=O)COC(=O)c2nccnc2N)c1C was read as D1 antag 2, TRHR PAM 9, D1 agonist 8 and TRHR agonist 0.
`CCOC(=O)N1CCc2c(sc3c2c(=O)n(-c2ccc(Cl)cc2)c(=O)n3CC(=O)c2ccc(F)cc2)C1` gave D1 antag -31*, TRHR PAM 5, D1 agonist 22, TRHR agonist 5 and D1 PAM -4.
CC1=NN(c2cccc([N+](=O)[O-])c2)C(=O)C1 was read as D1 antag -10, TRHR PAM -6, D1 agonist 43*, TRHR agonist 1 and D1 PAM -2.
`COc1ccc(-c2nnc3sc(CN4C(=O)c5ccccc5C4=O)nn23)cc1` gave D1 antag -5, TRHR PAM 36*, D1 agonist 4, TRHR agonist 0 and D1 PAM 2.
`COc1ccc(NC(=O)CC2C(=O)N(C)C(=S)N2CCc2ccccc2)cc1` (stereo not drawn) gave D1 antag -41*, TRHR PAM -1, D1 agonist 5, TRHR agonist 1 and D1 PAM -8.
For Cc1ccc2c(c1)c1c(c(=O)n(-c3cccc(Cl)c3)c(=O)n1CC(=O)NCC1CCCO1)n2C (stereo not drawn) the results were D1 antag 1, TRHR PAM -2, D1 agonist -1, TRHR agonist -1 and D1 PAM 2.
For CCc1sc(C(=O)NCCCn2ccnc2)cc1Br the results were D1 antag 6, TRHR PAM 31*, D1 agonist 2, TRHR agonist -2 and D1 PAM -11.
Screening CCc1nc2ccccc2n1CC(=O)N1CCN(S(=O)(=O)c2cccc(C(F)(F)F)c2)CC1 returned D1 antag -7, TRHR PAM -15, D1 agonist -1, TRHR agonist 1 and D1 PAM -6.
CCCS(=O)(=O)Nc1cc(-c2cn3ccc(C)cc3n2)ccc1C was read as D1 antag 3, TRHR PAM 1, D1 agonist 0, TRHR agonist -3 and D1 PAM 59*.
CCOC(=O)C1CCCN(c2c(NCCCN(CC)c3cccc(C)c3)c(=O)c2=O)C1 (stereo not drawn) was read as D1 antag -16, TRHR PAM 76*, D1 agonist 1, TRHR agonist 0 and D1 PAM -11.
For COc1ccccc1/C=C/C(=O)c1ccc(Cl)cc1 the results were D1 antag -36*, TRHR PAM -7, D1 agonist 12, TRHR agonist 0 and D1 PAM -6.
Screening O=[N+]([O-])c1ccc(NC(=S)NCCc2ccccc2)cc1 returned D1 antag -37*, TRHR PAM -4, D1 agonist 16, TRHR agonist 1 and D1 PAM -8.
`COc1cccc(-c2ccc3ncnc(NCc4cccnc4)c3c2)c1` gave D1 antag 9, TRHR PAM 9, D1 agonist 3, TRHR agonist 0 and D1 PAM 3.
`CSc1ccc(S(=O)(=O)NCCOc2ccccc2C)cc1` gave D1 antag -31*, TRHR PAM -3, D1 agonist 9, TRHR agonist 0 and D1 PAM -7.
For Oc1ccc(C2CNCc3sccc32)cc1O (stereo not drawn) the results were D1 antag -96*, TRHR PAM 1, D1 agonist 92*, TRHR agonist 0 and D1 PAM -4.
`CC(=O)NC1C(Oc2cccc(C)c2)OC2COC(c3ccco3)OC2C1O` (stereo not drawn) gave D1 antag -39*, TRHR PAM 7, D1 agonist 1, TRHR agonist 0 and D1 PAM -1.

Assay outcomes as filed in PubChem BioAssay.
